Experiment [1] can be described thus: qHTS assay to identify small molecule agonists of the hypoxia (HIF-1) signaling pathway (AID 1224846; active = well fitted activation curve with a large enough effect in the signal ratio in the repeat runs, not every such curve was filed as active; the % refers to the signal ratio). In short, it runs like this:
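In ME-180 cells bearing an HRE-bla construct, 17 h treatment with DMSO-dissolved compounds at 37C was followed by CCF4-AM loading to quantify reporter induction.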

Experiment [2] can be described thus: qHTS RealTime-Glo MT Cell Viability Assay in HEK293 cells - 32 hour (AID 1224868). Note: nearly all actives have a fitted effect of over 50% in size. Note: potency is the fitted concentration of half-maximal effect. Summed up: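 Quantitative high-throughput screen of the Tox21 10K library in HEK293: cells and RealTime-Glo reagents plated together, compound added at 5 h, luminescence monitored through 40 h at 37 C.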
A general note: Quantitative high-throughput screening tests each substance at several concentrations.

Experiment [3] is described as follows: qHTS RealTime-Glo MT Cell Viability Assay in HepG2 cells - 40 hour (AID 1224870). Note: nearly all actives have a fitted effect of over 50% in size. Note: potency is the fitted concentration of half-maximal effect. Summed up:
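HepG2 cells (600/well) mixed with RealTime-Glo MT reagent, settled 5 h at 37 C/5% CO2 before compound addition. Nonlytic NanoLuc luminescence from viable-cell prosubstrate reduction read repeatedly during 40 h treatment at 37 C.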

A short description of experiment [4]: A CellTox Green Cytotoxicity Assay to monitor cytotoxicity in HEK293 cells - 40 hour (AID 1224871). Note: nearly all actives have a fitted effect of over 45% in size. Note: potency is the fitted concentration of half-maximal effect. In short, it runs like this:
(§1)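 Homogeneous no-lysis format: HEK293 cell suspension mixed with CellTox Green reagent, seeded, incubated 5 h at 37 C/5% CO2, then dosed by pintool with compound in DMSO.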

Experiment [5] is described as follows: qHTS assay to identify small molecule antagonists of the estrogen related receptor (ERR) signaling pathway from Tox21 library (AID 1224848). Note: nearly all actives have a fitted effect of over 50% in size. Note: potency is the fitted concentration of half-maximal effect. Summed up:
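Quantitative high-throughput format: ERR reporter cells (2,000/well) pre-incubated 6 h, treated 18 h at 37 C with compounds in DMSO alongside positive and negative controls, then read by ONE-Glo luminescence.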

Experiment [6] can be described thus: qHTS assay to identify small molecule agonists of the estrogen related receptor (ERR) signaling pathway from Tox21 library (AID 1224849; calls by dose curve; note: nearly all actives have a fitted effect of over 15% in size). As to conditions: ERR reporter cell line, ONE-Glo luciferase, 18 h. In short, it runs like this: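 Reporter cells (ERR, NTP source) treated with Tox21 10K compounds 18 h, 37 C. Readout: ONE-Glo luminescence, 30 min RT.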
A short description of experiment [7]: qHTS RealTime-Glo MT Cell Viability Assay in HepG2 cells - 24 hour (AID 1224867). Note: nearly all actives have a fitted effect of over 50% in size. Note: potency is the fitted concentration of half-maximal effect. Summed up:
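Compound treatment began 5 h after plating HepG2 cells (600/well) with NanoLuc luciferase and prosubstrate. Plates stayed at 37 C for 40 h; luminescence was captured at six time points, 0 h through 40 h.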

The nature of experiment [8]: A CellTox Green Cytotoxicity Assay to monitor cytotoxicity in HEK293 cells - 0 hour (AID 1224869). Note: nearly all actives have a fitted effect of over 50% in size. Summed up:
as §1

The nature of experiment [9]: qHTS assay to identify small molecule agonists of H2AX - cell viability counter screen (AID 1224847; calls by dose curve; note: nearly all actives have a fitted effect of over 30% in size; note: potency is the fitted concentration of half-maximal effect). Summed up: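 We seed wild-type CHO-K1 cells overnight, treat them for 3 hr at 37C with compounds in 15-concentration series, and quantify remaining viability by CellTiter-Glo luminescence.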

The structures appear in SMILES notation. Values joined by “and” are separate entries in the source; they are usually repeats but may differ in a detail not shown here. Equal entries are not always repeated. Inconclusive results are not listed. Where a structure was tested more than once in an assay, its records may differ in their call. Active and inactive are the calls of the source. Unless noted, calls come from the whole dose curve; as a rule, active = well fitted curve in the direction sought with a large enough effect in the repeat runs; inconclusive = weak or mixed curves; inactive = no such curve, though single readings can be large; an effect the other way counts as inactive or inconclusive.
% is set by controls: 0 for no effect and ±100 for the full control effect.

Take `Cc1ccc(S(=O)(=O)O)cc1`: in experiment [1], the outcome was inactive. For the same molecule, the Potency entry in [2], in experiment [3] and in experiment [4] was “inactive” each time.
On to `Nc1ccc(S(N)(=O)=O)cc1`, for which, in experiment [1], the result was inactive. The Potency result in experiment [2], in [3] and in experiment [4] was “inactive” each time.
Consider `CN[C@H]1CC[C@@H](c2ccc(Cl)c(Cl)c2)c2ccccc21`, for which the Potency in [5] was 26.6 µM (active); in experiment [7], 23.9 µM (active); in experiment [2], 23.9 µM (active); in experiment [3], 23.9 µM (active). Also, the activity change, positive = activation in experiment [6] (at 42.5 µM (top of the series)) was -39% (inactive). Further, the Potency entry in experiment [8] was “inactive”.
With `Cc1cc(=O)oc2cc(O)ccc12`, the Potency entry in experiment [9], in experiment [7], in experiment [2], in [8], in experiment [3] and in experiment [4] was “inactive” in each case.
With `C=C1CC[C@H](O)C/C1=C\C=C1/CCC[C@]2(C)[C@@H]([C@H](C)CCCC(C)C)CC[C@@H]12`, the Potency result in [7], in [8] and in experiment [3] was “inactive” in each case. Further, the Potency in experiment [2] was 43.2 µM (active).
For the molecule `CN1CCC[C@H]1c1cccnc1`, the Potency result in experiment [7], in experiment [2], in [8], in [3] and in [4] was “inactive” throughout.
Take `CC(C)NCC(O)c1ccc(O)c(O)c1` (stereo not drawn): the Potency result in [5], in [7], in experiment [3] and in experiment [4] was “inactive” in each case. Besides, the activity change, positive = activation is 7.23% (inactive) in [6] (at 42.5 µM (top of the series)); 4.56% (inactive) and 1.6% (inactive) in experiment [6] (at 92.4 µM (top of the series)). Besides, in experiment [2], the Potency was 43.1 µM (active) and inactive.
For `Cc1cn([C@H]2C=C[C@@H](CO)O2)c(=O)[nH]c1=O`, the Potency entry in experiment [9], in [2], in experiment [8], in experiment [3] and in experiment [4] was “inactive” throughout.
For the molecule `CCCCOC(=O)c1ccc(O)cc1`, the Potency entry in experiment [7] and in experiment [3] was “inactive” throughout. In addition, the Potency is 24.8 µM (active) in experiment [2]; 49.6 µM (active) and inactive in [4].
For the molecule `Cc1ncc([N+](=O)[O-])n1CCO`, the Potency entry in [5], in [7], in experiment [2], in [8], in experiment [3] and in [4] was “inactive” in each case. Moreover, the activity change, positive = activation in [6] (at 42.5 µM (top of the series)) is 4.15% (inactive); in experiment [6] (at 92.4 µM (top of the series)) it was 5.04% (inactive) and 2.17% (inactive).
On to `CN1CCc2cccc3c2[C@H]1Cc1ccc(O)c(O)c1-3`, for which, in experiment [9], the Potency entry was “inactive”. Moreover, the Potency in experiment [5] was 24.6 µM (active) and 18.1 µM (active); in experiment [2], 15.7 µM (active) and 8.17 µM (active) and 23.9 µM (active); in experiment [3] it was 18.3 µM (active); in experiment [4], 55.5 µM (active) and inactive. For the same molecule, the activity change, positive = activation in [6] (at 42.5 µM (top of the series)) is -69.6% (inactive) and -53% (inactive); in experiment [6] (at 92.4 µM (top of the series)), -66.3% (inactive).
For `O=C1NC(=O)C(c2ccccc2)(c2ccccc2)N1`, the Potency result in experiment [9], in experiment [2], in experiment [8] and in experiment [3] was “inactive” throughout. Also, the Potency entry in experiment [4] is “inactive and 16.9 µM (active)”.
In the case of `C1CCC(C(CC2CCCCN2)C2CCCCC2)CC1` (stereo not drawn), the Potency was 29.8 µM (active) in [5]; 5.35 µM (active) in [7]; 10.7 µM (active) in experiment [2]; 5.35 µM (active) in experiment [3]; 16.9 µM (active) in [4]. In experiment [6] (at 42.5 µM (top of the series)), the activity change, positive = activation was -54.8% (inactive). Besides, in experiment [8], the Potency entry is “inactive”.
Turning to `CN1[C@@H]2CC(OC(=O)[C@H](CO)c3ccccc3)C[C@H]1[C@@H]1O[C@@H]12` (stereo partly drawn), the Potency entry in experiment [9], in experiment [7], in experiment [2], in experiment [8], in [3] and in experiment [4] was “inactive” throughout.
As to `CCCCNC(=O)NS(=O)(=O)c1ccc(C)cc1`, the Potency entry in experiment [9], in [5], in experiment [2], in [3] and in experiment [4] was “inactive” each time. For the same molecule, the activity change, positive = activation is 4.14% (inactive) in experiment [6] (at 42.5 µM (top of the series)); -14.4% (inactive) and 0.897% (inactive) in [6] (at 92.4 µM (top of the series)).
As to `O=C(Nc1ncc([N+](=O)[O-])s1)c1cccs1`, the Potency result in experiment [5], in [7], in [2], in experiment [8], in experiment [3] and in experiment [4] was “inactive” each time. Further, the activity change, positive = activation in experiment [6] (at 42.5 µM (top of the series)) was 14.6% (active).
For `CCc1nc(N)nc(N)c1-c1ccc(Cl)cc1`, the Potency entry was “inactive and 8.98 µM (active) and 12.4 µM (active)” in experiment [9]; 3.52 µM (active) and 12.3 µM (active) in [2]. Moreover, the Potency entry in experiment [7], in experiment [3] and in experiment [4] was “inactive” throughout.
For `Nc1c(N=Nc2ccc(-c3ccc(N=Nc4cc(S(=O)(=O)O)c5ccccc5c4N)cc3)cc2)cc(S(=O)(=O)O)c2ccccc12`, the results for the Potency in experiment [5], in [2] and in experiment [3] were 24.3 µM (active), 38.9 µM (active) and 48.9 µM (active), respectively. Besides, the activity change, positive = activation in [6] (at 92.4 µM (top of the series)) is -40.2% (inactive). In experiment [4], the Potency result is “inactive”.
As for `CCCCC1(COC(=O)CCC(=O)O)C(=O)N(c2ccccc2)N(c2ccccc2)C1=O`, the Potency result in experiment [9], in experiment [5], in [7], in experiment [2], in [8] and in [3] was “inactive” each time. Besides, in experiment [4], the Potency result was “inactive”. The activity change, positive = activation in experiment [6] (at 42.5 µM (top of the series)) was -6.77% (inactive); in experiment [6] (at 92.4 µM (top of the series)), 3.58% (inactive) and -11.1% (inactive).
With `CC(C)C(=O)Nc1ccc([N+](=O)[O-])c(C(F)(F)F)c1`, the Potency in [9] is 104 µM (active) and inactive; in experiment [5] it was 25 µM (active) and 27.3 µM (active) and 13.3 µM (active); in [2], 12.6 µM (active) and 19.5 µM (active) and 9.52 µM (active). The activity change, positive = activation in [6] (at 42.5 µM (top of the series)) was -30.7% (inactive); in experiment [6] (at 92.4 µM (top of the series)), -65.7% (inactive) and -58.2% (inactive). In addition, the Potency entry in [3] and in experiment [4] was “inactive” throughout.
As to `CN(C)CCOC(C)(c1ccccc1)c1ccccn1` (stereo not drawn), the Potency entry in experiment [9], in experiment [5], in experiment [7], in experiment [2], in experiment [8] and in [3] was “inactive” in each case. Moreover, in experiment [4], the Potency entry is “inactive”. Moreover, the activity change, positive = activation in experiment [6] (at 42.5 µM (top of the series)) is 0.337% (inactive); in experiment [6] (at 92.4 µM (top of the series)), 3.01% (inactive) and -2.07% (inactive).
For `NS(=O)(=O)c1cc2c(cc1Cl)NCNS2(=O)=O`, the Potency result in experiment [5], in experiment [2], in experiment [8], in experiment [3] and in experiment [4] was “inactive” each time. Also, the activity change, positive = activation in [6] (at 42.5 µM (top of the series)) was -0.0876% (inactive); in experiment [6] (at 92.4 µM (top of the series)), 0.0385% (inactive) and 5.11% (inactive).
For `CC(O)(P(=O)(O)O)P(=O)(O)O`, the Potency entry in experiment [7], in experiment [2], in experiment [3] and in [4] was “inactive” each time.

For the origin of these results see PubChem BioAssay (Tox21).
